Screens from PubChem BioAssay.
PLK1 PBD inh – inhibitors of human PLK1 polo-box domain binding; P53350; Plk1 PBD binding of FITC phosphopeptide, fluorescence polarization; Potency, µM, without a hit: max response, negative = inhibition, most hits filed as inhibitors; 360,000 compounds, 2.8% hits; AID 720504; also: potency is read from the fitted curve at half-maximal effect; series mostly up to about 57 µM; nearly all actives have a fitted effect of over 65% in size
USP2a block – USP2a (human) protease inhibition | USP2 core, Ub-CHOP2 coupled fluorogenic reporter, 485/531 | Potency, µM (series often up to 38.3 µM), without a hit: top-dose activity change, negative = inhibition, usual class: inhibitors | 330,000 compounds, 0.01% hits | O75604 | AID 463254;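 also: potency is read from the fitted curve at half-maximal effect; plate controls were DMSO wells for no effect and full inhibition by NEM control for full effect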
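Deubiquitinase activity read as fluorescence (485/531 nm) after Ub-CHOP2 cleavage activates the enterokinase reporter on its substrate; USP2 core 10nM, Ub-CHOP2 and substrate 25nM each, 30min compound preincubation then 60min RT; data normalized to NEM, curves fitted.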
WRN helicase inh – inhibitors of human WRN helicase; Q14191; WRN helicase unwinding, fluorescent forked duplex, kinetic; Potency, µM (titrated, usually from 114 µM), without a hit: top-dose activity change, negative = inhibition, usual class: inhibitors; 360,000 compounds, 0.46% hits; AID 651768; also: potency is read from the fitted curve at half-maximal effect; nearly all actives have a fitted effect of over 55% in size
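WRN at 20 nM final preincubated with compound 15 min at room temperature; reaction started with 100 nM fluorophore/quencher forked duplex oligonucleotide and 2 mM ATP final. Unwinding followed kinetically by red fluorescence (ex 525, em 598 nm).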
PI5P4K alpha inh – PI5P4K alpha (human) kinase inhibition; P48426; 330,000 compounds, 1.2% hits; max response, %; PI5P4Kalpha enzyme, ADP-Glo luminescence, 60 min; active compounds read low; active = max response of -50% or lower; inconclusive = between -30% and -50%; inactive = -30% or higher; also: value at the top dose of about 77 µM
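Compounds were pin-transferred onto PI5P4Kalpha and substrate in HEPES pH 7.4 buffer with EGTA, CHAPS and 5% DMSO. ATP (5 microM final) started the reaction, which ran 60 minutes at room temperature before ADP-Glo detection.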
USP1-UAF1 inh – blocks the human USP1/UAF1 deubiquitinase complex; AID 743255; recombinant USP1/UAF1, Ub-Rhodamine cleavage fluorescence; Potency, µM (titrated, usually from 57.1 µM), for the others: at the highest dose activity change, negative = inhibition, usual class: inhibitors; 390,000 compounds, 0.23% hits; also: potency is read from the fitted curve at half-maximal effect; nearly all actives have a fitted effect of over 60% in size
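In this screen, compounds sit with the deubiquitinase complex (1nM) for 15 min at room temperature before Ub-Rho is added at 150nM final. Fluorescence rise is then followed for 6 reads every 60 seconds.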
* hit, by the source's call; [ ] = remark or other dose. Compounds with a hit are over-represented: about 3.3% of the library has one in this group of screens. Unless noted, calls follow the shape of the dose curve; as a rule, active = well fitted curve in the direction sought with a large enough effect; inconclusive = small, poorly fitted or top-dose-only effect, or another doubt; inactive = no such curve, though single readings can be large; an effect the other way counts as inactive or inconclusive. Unless noted, % is scaled to controls: 0 for no effect and ±100 for the full control effect.

Cc1cc2nc(-c3ccc(SCc4ccc(C(=O)O)cc4)nc3)[nH]c2cc1C was read as PLK1 PBD inh 19µM*, USP2a block 2%, WRN helicase inh inconclusive, PI5P4K alpha inh -64* and USP1-UAF1 inh inconclusive.
For CCOC(=O)Cc1csc(N/C(=N/S(=O)(=O)c2ccc(Cl)cc2)c2ccccc2)n1 the results were PLK1 PBD inh 21µM*, USP2a block 1%, WRN helicase inh -19%, PI5P4K alpha inh -14 and USP1-UAF1 inh -16%.
`Cc1ccc(CNc2ccc([N+](=O)[O-])cc2C(N)=O)cc1` gave PLK1 PBD inh 2%, USP2a block -5%, WRN helicase inh -1%, PI5P4K alpha inh -3 and USP1-UAF1 inh -25%.
CCOC(=O)c1cc(-c2ccc(OC)cc2)n(CCC(=O)Nc2ccccc2OC)c1C was read as USP1-UAF1 inh -20%.
For CN1CCc2c(sc3c2C(=O)NC(c2ccco2)N3)C1 (stereo unspecified) the results were PLK1 PBD inh -10%, USP2a block 4%, WRN helicase inh -14% and USP1-UAF1 inh inconclusive.
`COc1ccc(Cc2n[nH]c(=S)o2)cc1` gave PLK1 PBD inh -21%, USP2a block -1%, WRN helicase inh -31%, PI5P4K alpha inh -28 and USP1-UAF1 inh 7%.
For COC(=O)c1ccccc1NC(=O)NCc1ccccc1 the results were PLK1 PBD inh -3%, USP2a block -1%, WRN helicase inh -4%, PI5P4K alpha inh -3 and USP1-UAF1 inh -3%.
Screening CCOc1ccc(C(=O)Nc2ccccc2C(=O)OCc2cc(=O)n3nc(C4CC4)sc3n2)cc1 returned USP1-UAF1 inh 0%.
For COc1ccccc1CNC(=O)c1ccc(CSc2nc3ccncc3n2Cc2cccc(F)c2)cc1 the results were USP1-UAF1 inh -23%.
For Cc1c(/C=N/Nc2ccc(F)cc2)c(O)n(C)c(=O)c1C#N the results were PLK1 PBD inh 19µM*, USP2a block 3%, WRN helicase inh -8%, PI5P4K alpha inh inconclusive and USP1-UAF1 inh -20%.
Screening CCOC(=O)c1c2c(n(Cc3ccccc3)c1C)C(=O)C(=O)c1ccccc1-2 returned PLK1 PBD inh -7%, WRN helicase inh -10%, PI5P4K alpha inh 14 and USP1-UAF1 inh 2.5µM*.
Screening Clc1ccccc1CO/N=C1\CCCc2nonc21 returned PLK1 PBD inh 2%, USP2a block 1%, WRN helicase inh -4%, PI5P4K alpha inh -7 and USP1-UAF1 inh -10%.
O=C1CCCCCN1C(=O)c1ccc(C(=O)N2CCCCCC2=O)cc1 was read as PLK1 PBD inh 30µM*, USP2a block 1%, WRN helicase inh 11%, PI5P4K alpha inh -6 and USP1-UAF1 inh -16%.
O=C1C2CC=CCC2C(=O)N1Cc1ccccc1 (stereo unspecified) was read as PLK1 PBD inh 0%, USP2a block 0%, WRN helicase inh -10%[57.1 µM] and USP1-UAF1 inh inconclusive.
Screening Cc1nc(Nc2ccccc2Br)c2nnn(Cc3ccccc3)c2n1 returned PLK1 PBD inh -10%, USP2a block -2%, WRN helicase inh -3%, PI5P4K alpha inh 6 and USP1-UAF1 inh -1%.
`CC1=C/C(=C(/c2ccc(O)c(C)c2)c2ccccc2S(=O)(=O)O)C=CC1=O` gave PLK1 PBD inh -8%, USP2a block -11%, WRN helicase inh -20%, PI5P4K alpha inh -4 and USP1-UAF1 inh -15%.
`Oc1c(N=Nc2nn[nH]n2)ccc2ccccc12` gave PLK1 PBD inh 17µM*, WRN helicase inh -32%[57.1 µM] and PI5P4K alpha inh -82*.
`COC(=O)c1cccc(-c2ccc(C(c3c(C)[nH][nH]c3=O)c3c(C)[nH][nH]c3=O)o2)c1` gave PLK1 PBD inh 24µM*, USP2a block 2%, WRN helicase inh inconclusive, PI5P4K alpha inh inconclusive and USP1-UAF1 inh inconclusive.
`CCOc1ccc(Nc2n[nH]c(=S)s2)cc1` gave PLK1 PBD inh inconclusive, USP2a block 3%, WRN helicase inh -8%, PI5P4K alpha inh -76* and USP1-UAF1 inh 9%.
For O=S(=O)(/C=C/c1ccccc1)NC1CCCCCC1 the results were PLK1 PBD inh 27µM*, USP2a block 2%, WRN helicase inh -7%[57.1 µM], PI5P4K alpha inh -4 and USP1-UAF1 inh -5%.
For COc1cc(NC(=O)c2cc3nc(-c4ccc(C)cc4)cc(C(F)(F)F)n3n2)cc(OC)c1OC the results were USP1-UAF1 inh -1%.
